These results are taken from the supplement of paper PMC10849652.

The full data set covers some 8,800 targets. This sample favours those with a hit. About 0.5% of all pairs of compound and target were hits. Values without a mark were called inactive.

Chain of UniProt P61224 (P61224 whole entry, looked up): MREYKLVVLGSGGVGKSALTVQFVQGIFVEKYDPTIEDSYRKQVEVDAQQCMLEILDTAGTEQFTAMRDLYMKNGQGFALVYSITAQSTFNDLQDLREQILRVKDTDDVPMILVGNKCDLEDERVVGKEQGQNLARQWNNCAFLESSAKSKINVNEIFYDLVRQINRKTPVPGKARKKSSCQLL
Chain of UniProt Q9BWH6 (Q9BWH6 whole entry, looked up): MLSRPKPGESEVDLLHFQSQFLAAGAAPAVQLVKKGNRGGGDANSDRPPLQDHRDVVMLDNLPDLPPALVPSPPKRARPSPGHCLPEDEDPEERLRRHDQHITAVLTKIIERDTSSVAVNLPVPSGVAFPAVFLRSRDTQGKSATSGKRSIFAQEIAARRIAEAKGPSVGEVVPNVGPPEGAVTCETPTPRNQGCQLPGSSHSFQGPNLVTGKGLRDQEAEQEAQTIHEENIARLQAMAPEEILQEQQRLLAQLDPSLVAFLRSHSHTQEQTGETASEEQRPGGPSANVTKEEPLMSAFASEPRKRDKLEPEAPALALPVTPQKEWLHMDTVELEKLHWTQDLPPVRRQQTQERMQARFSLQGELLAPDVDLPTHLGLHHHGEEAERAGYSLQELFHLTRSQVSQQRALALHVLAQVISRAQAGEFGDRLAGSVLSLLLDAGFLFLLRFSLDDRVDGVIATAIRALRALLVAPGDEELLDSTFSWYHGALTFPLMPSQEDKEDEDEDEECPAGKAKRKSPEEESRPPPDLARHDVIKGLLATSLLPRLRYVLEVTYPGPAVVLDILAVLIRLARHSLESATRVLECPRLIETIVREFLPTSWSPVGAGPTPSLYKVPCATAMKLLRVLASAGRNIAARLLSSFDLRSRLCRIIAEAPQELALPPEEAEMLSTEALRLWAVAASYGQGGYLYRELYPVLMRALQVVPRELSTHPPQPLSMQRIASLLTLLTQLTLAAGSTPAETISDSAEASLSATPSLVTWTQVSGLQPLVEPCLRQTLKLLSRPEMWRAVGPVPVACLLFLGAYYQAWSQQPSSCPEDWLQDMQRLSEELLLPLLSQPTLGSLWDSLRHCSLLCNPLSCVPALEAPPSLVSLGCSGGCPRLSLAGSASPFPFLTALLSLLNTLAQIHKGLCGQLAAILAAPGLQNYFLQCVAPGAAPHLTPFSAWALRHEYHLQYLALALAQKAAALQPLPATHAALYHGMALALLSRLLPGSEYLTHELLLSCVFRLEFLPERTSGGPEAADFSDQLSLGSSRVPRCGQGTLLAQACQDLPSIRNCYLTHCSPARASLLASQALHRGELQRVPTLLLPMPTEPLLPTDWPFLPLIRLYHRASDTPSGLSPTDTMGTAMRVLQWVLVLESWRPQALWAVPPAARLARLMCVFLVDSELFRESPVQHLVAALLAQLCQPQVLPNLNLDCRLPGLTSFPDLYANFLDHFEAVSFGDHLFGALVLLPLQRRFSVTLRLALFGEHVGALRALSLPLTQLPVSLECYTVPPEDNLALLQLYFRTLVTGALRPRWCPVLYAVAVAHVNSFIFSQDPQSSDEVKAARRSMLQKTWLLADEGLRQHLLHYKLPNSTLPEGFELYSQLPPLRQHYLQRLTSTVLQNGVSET
Chain of UniProt Q4ADV7 (Q4ADV7 whole entry, looked up): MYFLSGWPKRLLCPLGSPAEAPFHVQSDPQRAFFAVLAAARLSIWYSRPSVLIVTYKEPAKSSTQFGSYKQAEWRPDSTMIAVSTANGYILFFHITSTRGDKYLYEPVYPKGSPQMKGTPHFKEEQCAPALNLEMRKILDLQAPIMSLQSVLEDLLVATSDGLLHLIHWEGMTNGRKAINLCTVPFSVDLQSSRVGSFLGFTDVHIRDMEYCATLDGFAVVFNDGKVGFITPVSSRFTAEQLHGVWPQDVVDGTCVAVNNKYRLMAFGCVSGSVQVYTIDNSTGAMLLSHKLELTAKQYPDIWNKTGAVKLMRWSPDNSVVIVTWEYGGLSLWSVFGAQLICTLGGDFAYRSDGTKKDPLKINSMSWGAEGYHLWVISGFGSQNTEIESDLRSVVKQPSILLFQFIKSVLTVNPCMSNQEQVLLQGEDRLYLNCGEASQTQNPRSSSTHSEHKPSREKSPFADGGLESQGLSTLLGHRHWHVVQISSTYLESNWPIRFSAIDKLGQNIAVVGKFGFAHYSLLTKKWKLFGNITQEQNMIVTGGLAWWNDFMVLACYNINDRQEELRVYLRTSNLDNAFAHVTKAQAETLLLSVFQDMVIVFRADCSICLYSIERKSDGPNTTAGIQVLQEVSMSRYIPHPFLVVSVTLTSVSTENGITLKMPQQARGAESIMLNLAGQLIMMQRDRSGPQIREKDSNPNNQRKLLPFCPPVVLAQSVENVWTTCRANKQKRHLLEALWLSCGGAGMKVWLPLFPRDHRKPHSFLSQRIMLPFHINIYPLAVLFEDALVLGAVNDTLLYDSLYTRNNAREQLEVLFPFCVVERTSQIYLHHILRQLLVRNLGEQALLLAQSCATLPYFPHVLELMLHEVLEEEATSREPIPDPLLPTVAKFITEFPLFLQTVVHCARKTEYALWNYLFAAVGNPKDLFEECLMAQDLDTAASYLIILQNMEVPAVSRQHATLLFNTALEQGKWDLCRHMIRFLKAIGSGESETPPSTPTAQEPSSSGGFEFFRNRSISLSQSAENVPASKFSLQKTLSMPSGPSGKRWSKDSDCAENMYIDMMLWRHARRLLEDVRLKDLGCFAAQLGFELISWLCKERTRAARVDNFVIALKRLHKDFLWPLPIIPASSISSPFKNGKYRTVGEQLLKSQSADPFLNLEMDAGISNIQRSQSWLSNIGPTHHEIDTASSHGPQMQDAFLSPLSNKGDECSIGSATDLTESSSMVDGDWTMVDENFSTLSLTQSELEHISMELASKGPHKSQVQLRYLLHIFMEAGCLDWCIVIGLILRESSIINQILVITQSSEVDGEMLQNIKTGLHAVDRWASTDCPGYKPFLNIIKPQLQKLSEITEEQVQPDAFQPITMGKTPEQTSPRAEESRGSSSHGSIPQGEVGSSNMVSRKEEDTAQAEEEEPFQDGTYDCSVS
Chain of UniProt P04844 (P04844 whole entry, looked up): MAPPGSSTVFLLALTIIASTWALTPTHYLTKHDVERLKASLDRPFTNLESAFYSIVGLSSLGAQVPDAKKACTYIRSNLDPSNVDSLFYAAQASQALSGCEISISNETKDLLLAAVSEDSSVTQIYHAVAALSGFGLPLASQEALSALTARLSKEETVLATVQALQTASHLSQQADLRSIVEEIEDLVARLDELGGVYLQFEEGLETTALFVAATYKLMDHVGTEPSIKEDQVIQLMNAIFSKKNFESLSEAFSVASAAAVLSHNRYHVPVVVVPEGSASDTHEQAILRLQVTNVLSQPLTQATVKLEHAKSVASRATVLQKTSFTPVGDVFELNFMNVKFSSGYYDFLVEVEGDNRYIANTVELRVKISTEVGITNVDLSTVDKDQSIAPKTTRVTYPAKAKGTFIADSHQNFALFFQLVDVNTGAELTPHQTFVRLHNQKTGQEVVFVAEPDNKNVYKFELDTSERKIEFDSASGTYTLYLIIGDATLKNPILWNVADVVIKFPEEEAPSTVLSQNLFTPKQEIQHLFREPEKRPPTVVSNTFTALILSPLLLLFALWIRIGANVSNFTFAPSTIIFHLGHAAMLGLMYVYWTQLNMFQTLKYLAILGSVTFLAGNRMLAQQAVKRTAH
Chain of UniProt Q9UQR0 (Q9UQR0 whole entry, looked up): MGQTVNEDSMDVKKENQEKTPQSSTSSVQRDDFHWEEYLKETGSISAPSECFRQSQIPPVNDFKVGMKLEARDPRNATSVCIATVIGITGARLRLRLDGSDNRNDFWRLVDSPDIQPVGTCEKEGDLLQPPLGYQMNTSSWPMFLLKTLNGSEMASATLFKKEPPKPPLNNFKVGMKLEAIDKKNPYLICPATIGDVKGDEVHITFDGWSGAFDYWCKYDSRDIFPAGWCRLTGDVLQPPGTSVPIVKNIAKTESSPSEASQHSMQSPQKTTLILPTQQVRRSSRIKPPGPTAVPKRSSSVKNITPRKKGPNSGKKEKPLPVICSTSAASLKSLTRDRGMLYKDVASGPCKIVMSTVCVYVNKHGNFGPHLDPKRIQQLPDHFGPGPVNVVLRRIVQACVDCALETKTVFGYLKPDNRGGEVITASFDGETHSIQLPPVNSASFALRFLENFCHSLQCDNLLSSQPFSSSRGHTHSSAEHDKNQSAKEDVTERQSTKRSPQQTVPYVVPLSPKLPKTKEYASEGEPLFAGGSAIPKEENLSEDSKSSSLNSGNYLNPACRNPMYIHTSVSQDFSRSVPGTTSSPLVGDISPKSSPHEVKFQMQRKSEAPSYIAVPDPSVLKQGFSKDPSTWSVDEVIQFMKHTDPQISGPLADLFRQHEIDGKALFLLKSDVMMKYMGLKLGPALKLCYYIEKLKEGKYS
Chain of UniProt O14730 (O14730 whole entry, looked up): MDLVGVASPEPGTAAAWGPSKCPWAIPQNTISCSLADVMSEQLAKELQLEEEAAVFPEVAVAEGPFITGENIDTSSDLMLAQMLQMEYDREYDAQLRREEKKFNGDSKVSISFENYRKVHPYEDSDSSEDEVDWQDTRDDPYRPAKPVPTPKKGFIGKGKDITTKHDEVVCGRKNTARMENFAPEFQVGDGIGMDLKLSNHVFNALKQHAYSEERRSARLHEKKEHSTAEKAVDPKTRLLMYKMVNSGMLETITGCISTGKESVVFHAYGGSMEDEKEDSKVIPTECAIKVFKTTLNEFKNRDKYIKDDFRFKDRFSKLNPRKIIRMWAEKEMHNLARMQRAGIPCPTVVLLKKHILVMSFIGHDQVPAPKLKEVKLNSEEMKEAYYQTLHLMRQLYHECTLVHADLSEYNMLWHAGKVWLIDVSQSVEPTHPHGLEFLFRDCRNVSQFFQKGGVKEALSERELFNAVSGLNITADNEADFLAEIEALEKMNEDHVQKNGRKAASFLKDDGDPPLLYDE
Chain of UniProt Q9UL25 (Q9UL25 whole entry, looked up): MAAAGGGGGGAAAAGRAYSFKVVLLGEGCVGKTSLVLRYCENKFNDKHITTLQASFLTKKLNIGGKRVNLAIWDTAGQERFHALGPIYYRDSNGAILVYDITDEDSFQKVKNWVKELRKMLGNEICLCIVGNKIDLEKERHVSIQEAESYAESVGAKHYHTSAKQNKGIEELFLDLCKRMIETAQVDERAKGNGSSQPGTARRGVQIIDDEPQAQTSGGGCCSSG

Compound in the first assay: C=CC(=O)N1CCC[C@@H](n2nc(-c3ccc(Oc4ccccc4)cc3)c3c(N)ncnc32)C1 [ibrutinib]
The assay is described as follows: log2 fold change, soluble protein after heating vs DMSO (PISA); higher = thermal stabilisation; K562 lysate, 10 uM; active = over 0.2 and 3.5 SD of the protein, either way, in both replicates (recomputed). The method in brief:
(§1)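 Log-two fold change in thermal stability relative to solvent controls is reported from duplicates. For each sample, crude K562 extract from dounce-homogenised pellets in PBS pH 7.4 with 1 mM MgCl2, at 1 mg/mL protein, was treated with 10 μM compound for 30 min. Aliquots heated for 3 min across 48°C-58°C were pooled, brought to 0.5% NP-40 at 4°C and cleared at 21,000xg for 90 min. The supernatant was quantified by TMTpro 16plex LC-MS/MS with channel sums equalised.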
Consider SCML2 (UniProt Q9UQR0), for which the log2 fold change is -0.011.

On to SESN2 (UniProt P58004), for which the log2 fold change is -0.001.

For RAF1 isoform 2 (UniProt P04049), the log2 fold change was -0.046.

Turning to RFC3 (UniProt P40938), the log2 fold change is 0.024.

For RPS4X (UniProt P62701), the log2 fold change is 0.

With SEC24D isoform 2 (UniProt O94855), the log2 fold change is 0.005.

Consider SCCPDH (UniProt Q8NBX0), for which the log2 fold change is 0.155.

SEH1L isoform 1 (UniProt Q96EE3): the log2 fold change was 0.013.

On to RTN4IP1 (UniProt Q8WWV3), for which the log2 fold change is 0.073.

For RPAP1 (UniProt Q9BWH6), the log2 fold change was -0.016.

For RIOK1 (UniProt Q9BRS2), the log2 fold change is 0.006.

Take REXO4 (UniProt Q9GZR2): the log2 fold change is 0.014.

For RNF181 (UniProt Q9P0P0), the log2 fold change is 0.043.

As to RBMX (UniProt P38159), the log2 fold change was -0.034.

As to RIOK3 (UniProt O14730), the log2 fold change was -0.021.

As for RNASEH2B (UniProt Q5TBB1), the log2 fold change is -0.001.

For SCD (UniProt O00767), the log2 fold change was -0.06.

For the target RBM42 (UniProt Q9BTD8), the log2 fold change is 0.071.

On to RPL37A (UniProt P61513), for which the log2 fold change was -0.005.

As for RPN2 (UniProt P04844), the log2 fold change is -0.008.

Take RRAGA (UniProt Q7L523): the log2 fold change was -0.114.

On to RIC1 (UniProt Q4ADV7), for which the log2 fold change is -0.129.

Regarding RNASEL (UniProt Q05823), the log2 fold change is -0.072.

Consider RECQL5 (UniProt O94762), for which the log2 fold change was 0.014.

For QRSL1 (UniProt Q9H0R6), the log2 fold change is -0.171.

For SBF1 isoform 4 (UniProt O95248), the log2 fold change was 0.086.

For RAP1B (UniProt P61224), the log2 fold change is -0.024.

As for RPS26P11 (UniProt Q5JNZ5), the log2 fold change is -0.037.

As for RPL8 (UniProt P62917), the log2 fold change is 0.031.

Consider RIPK1 (UniProt Q13546), for which the log2 fold change is -0.02.

As for RDX (UniProt P35241), the log2 fold change was -0.051.

With RAB21 (UniProt Q9UL25), the log2 fold change is 0.026.

On to RBBP7 isoform 2 (UniProt Q16576), for which the log2 fold change is 0.016.

Compound in another assay: CC(=O)c1cnc2ccc(-c3cc(Cl)c(O)c(Cl)c3)nc2c1N[C@H]1CC[C@H](CN(C)C)CC1
The assay is described as above. Summed up: as §1
In the case of SCML2 (UniProt Q9UQR0), the log2 fold change was 0.028.

Consider SESN2 (UniProt P58004), for which the log2 fold change was -0.038.

As for RAF1 isoform 2 (UniProt P04049), the log2 fold change was 0.047.

In the case of RFC3 (UniProt P40938), the log2 fold change was 0.131.

Turning to RPS4X (UniProt P62701), the log2 fold change was -0.003.

Consider SEC24D isoform 2 (UniProt O94855), for which the log2 fold change was -0.024.

As for SCCPDH (UniProt Q8NBX0), the log2 fold change is -0.042.

For the target SEH1L isoform 1 (UniProt Q96EE3), the log2 fold change was -0.024.

As for RTN4IP1 (UniProt Q8WWV3), the log2 fold change was 0.02.

Take RPAP1 (UniProt Q9BWH6): the log2 fold change was 0.049.

Consider RIOK1 (UniProt Q9BRS2), for which the log2 fold change was 0.251.

As for REXO4 (UniProt Q9GZR2), the log2 fold change was 0.027.

As to RNF181 (UniProt Q9P0P0), the log2 fold change was -0.024.

In the case of RBMX (UniProt P38159), the log2 fold change was -0.132.

RIOK3 (UniProt O14730): the log2 fold change is -0.013.

Take RNASEH2B (UniProt Q5TBB1): the log2 fold change is -0.032.

As for SCD (UniProt O00767), the log2 fold change is -0.053.

Turning to RBM42 (UniProt Q9BTD8), the log2 fold change was 0.02.

With RPL37A (UniProt P61513), the log2 fold change was 0.002.

On to RPN2 (UniProt P04844), for which the log2 fold change is 0.014.

In the case of RRAGA (UniProt Q7L523), the log2 fold change was 0.008.

For the target RIC1 (UniProt Q4ADV7), the log2 fold change was -0.052.

Regarding RNASEL (UniProt Q05823), the log2 fold change is -0.033.

As to RECQL5 (UniProt O94762), the log2 fold change is -0.335.

For QRSL1 (UniProt Q9H0R6), the log2 fold change is -0.059.

For SBF1 isoform 4 (UniProt O95248), the log2 fold change is 0.116.

Consider RAP1B (UniProt P61224), for which the log2 fold change was -0.005.

As for RPS26P11 (UniProt Q5JNZ5), the log2 fold change was 0.004.

Regarding RPL8 (UniProt P62917), the log2 fold change was 0.007.

As for RIPK1 (UniProt Q13546), the log2 fold change is -0.025.

Turning to RDX (UniProt P35241), the log2 fold change was 0.

With RAB21 (UniProt Q9UL25), the log2 fold change is -0.004.

For RBBP7 isoform 2 (UniProt Q16576), the log2 fold change was 0.043.

Compound in the next assay: CC(C)(C)Cn1c(N)nc2ccc(-c3[nH]c(C(C)(C)C)nc3-c3ccc(F)cc3)nc21 [ralimetinib]
The description is as above. Summed up:
as §1
Consider SCML2 (UniProt Q9UQR0), for which the log2 fold change is 0.004.

For SESN2 (UniProt P58004), the log2 fold change was 0.018.

As to RAF1 isoform 2 (UniProt P04049), the log2 fold change was 0.054.

On to RFC3 (UniProt P40938), for which the log2 fold change is 0.03.

With RPS4X (UniProt P62701), the log2 fold change is 0.009.

With SEC24D isoform 2 (UniProt O94855), the log2 fold change was 0.01.

In the case of SCCPDH (UniProt Q8NBX0), the log2 fold change was 0.083.

Take SEH1L isoform 1 (UniProt Q96EE3): the log2 fold change is -0.011.

Consider RTN4IP1 (UniProt Q8WWV3), for which the log2 fold change was 0.012.

With RPAP1 (UniProt Q9BWH6), the log2 fold change was 0.02.

With RIOK1 (UniProt Q9BRS2), the log2 fold change was 0.002.

For REXO4 (UniProt Q9GZR2), the log2 fold change was 0.021.

For the target RNF181 (UniProt Q9P0P0), the log2 fold change is -0.001.

Regarding RBMX (UniProt P38159), the log2 fold change is 0.004.

Regarding RIOK3 (UniProt O14730), the log2 fold change is 0.055.

On to RNASEH2B (UniProt Q5TBB1), for which the log2 fold change is 0.026.

Turning to SCD (UniProt O00767), the log2 fold change is 0.059.

As to RBM42 (UniProt Q9BTD8), the log2 fold change was -0.011.

As for RPL37A (UniProt P61513), the log2 fold change is -0.041.

Turning to RPN2 (UniProt P04844), the log2 fold change is -0.004.

For RRAGA (UniProt Q7L523), the log2 fold change is -0.112.

On to RIC1 (UniProt Q4ADV7), for which the log2 fold change was 0.046.

In the case of RNASEL (UniProt Q05823), the log2 fold change is 0.037.

For the target RECQL5 (UniProt O94762), the log2 fold change is 0.035.

QRSL1 (UniProt Q9H0R6): the log2 fold change is 0.018.

For the target SBF1 isoform 4 (UniProt O95248), the log2 fold change is 0.

On to RAP1B (UniProt P61224), for which the log2 fold change was 0.051.

For the target RPS26P11 (UniProt Q5JNZ5), the log2 fold change is 0.008.

On to RPL8 (UniProt P62917), for which the log2 fold change is 0.01.

Regarding RIPK1 (UniProt Q13546), the log2 fold change was -0.009.

Turning to RDX (UniProt P35241), the log2 fold change was -0.003.

In the case of RAB21 (UniProt Q9UL25), the log2 fold change was 0.057.

Consider RBBP7 isoform 2 (UniProt Q16576), for which the log2 fold change is 0.062.
